MITF primary: blocks human microphthalmia-associated transcription factor | AID 1259374 | O75030 | AlphaScreen MITF homodimerization, bead proximity signal | inhibition, % at 2.6 µM | 650,000 tested, 0.91% active; in the data active = inhibition above about 50%;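 also: 0% = vehicle wells with protein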
GPR151 ag: activators of human GPR151. Q8TDV0. PathHunter beta-arrestin GPR151 cells, luminescence. activation, % at 11.2 µM. 650,000 tested, 1% active; in the data active = activation above about 4.9%;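 also: 0% = median of compound wells and 100% = cells with positive control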
TEAD-YAP block: TEAD-YAP interaction inhibition | HEK-TIYL cells, TEAD-Gal4/YAP UAS-luciferase luminescence | inhibition, % at 9.12 µM | 640,000 tested, 1.4% active | AID 1259422; in the data active = inhibition above about 32%;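 also: 0% = median of test compound wells and 100% = reference inhibitor wells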
FBW7 act: human FBW7 E3 ligase activation, primary screen | 650,000 tested, 0.13% active | normalized activity (activation), % at 26.1 µM | AlphaScreen FBW7–phospho-cyclin E peptide binding, activator screen; in the data active = normalized activity above about 1.9%;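 also: purified mutant Fbw7 with reduced substrate affinity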
Target sequence (Q969H0 whole entry, looked up): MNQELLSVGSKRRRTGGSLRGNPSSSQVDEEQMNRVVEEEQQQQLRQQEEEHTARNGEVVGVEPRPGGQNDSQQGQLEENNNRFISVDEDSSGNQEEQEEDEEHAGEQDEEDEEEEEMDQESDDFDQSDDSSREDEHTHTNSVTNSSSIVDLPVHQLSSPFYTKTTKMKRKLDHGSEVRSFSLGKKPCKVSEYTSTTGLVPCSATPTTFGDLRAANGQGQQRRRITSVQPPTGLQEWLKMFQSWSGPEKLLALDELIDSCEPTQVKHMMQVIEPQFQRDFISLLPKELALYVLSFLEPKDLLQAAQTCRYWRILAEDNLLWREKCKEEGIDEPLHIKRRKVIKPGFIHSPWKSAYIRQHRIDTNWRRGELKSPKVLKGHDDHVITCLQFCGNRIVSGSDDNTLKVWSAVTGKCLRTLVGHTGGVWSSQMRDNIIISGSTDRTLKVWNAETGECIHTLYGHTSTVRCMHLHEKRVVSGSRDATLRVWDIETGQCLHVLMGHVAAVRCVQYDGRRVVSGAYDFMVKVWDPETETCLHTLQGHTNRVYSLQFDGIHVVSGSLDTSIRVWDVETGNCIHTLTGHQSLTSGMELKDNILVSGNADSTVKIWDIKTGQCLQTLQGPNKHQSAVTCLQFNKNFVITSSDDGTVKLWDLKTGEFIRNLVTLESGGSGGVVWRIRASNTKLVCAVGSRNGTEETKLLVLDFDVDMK
GPR151 conf act: human GPR151 activation, confirmation screen. GPR151 PathHunter beta-arrestin cells, luminescence, 90 min; % of EA-reagent control over plate median. AID 1508609. 6,700 tested, under 10 active. activation, % at 11.2 µM. shares compounds with GPR151 ag;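 active = mean percent activation across replicates above the confirmation screen cutoff of 4.91%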
GPR119 counter: GPR119 activation, counter-screen for GPR151 activators | 6,700 tested, 0.3% active | GPR119 PathHunter beta-arrestin cells, luminescence, 90 min; 0 = compound-well median, 100 = enzyme-acceptor control | AID 1508611 | shares compounds with GPR151 ag | activation, % at 11.2 µM;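 active = mean percent activation in the counterscreen above 29.09%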;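 also: counterscreen on off-target GPR119 to flag nonselective hits from the GPR151 activator screen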
An asterisk follows results filed as active; ! = not active in a repeat. Only some compounds are listed: those with a hit (about 3.5% of all), similar ones and a draw of the others.

How did FC(F)(F)c1ccc(Nc2nc(Nc3ccc4c(c3)OCO4)c3[nH]cnc3n2)cc1 do in these assays?
MITF primary: 8; GPR151 ag: -1; TEAD-YAP block: 1; FBW7 act: 0

What do the screens show for `O=C(Nc1noc2ccccc12)C(F)(F)F`?
MITF primary: 9; GPR151 ag: 0; TEAD-YAP block: 4; FBW7 act: 0

How did CCCCCn1c(N)c(C#N)c2nc3ccccc3nc21 do in these assays?
MITF primary: 35; GPR151 ag: 8.2*; TEAD-YAP block: 6; FBW7 act: 0; GPR151 conf act: 0; GPR119 counter: 2

Results for c1ccc2c(c1)CCN(c1nc(NC3CC3)c3ncn(-c4ccsc4)c3n1)C2 ?
MITF primary: -1; GPR151 ag: 2; TEAD-YAP block: 25; FBW7 act: 0

What do the screens show for `Cc1ccc2c(c1)NC(=S)CC(c1ccccc1)=N2`?
MITF primary: 10; GPR151 ag: -1; TEAD-YAP block: -4; FBW7 act: 0

Results for CC(=O)c1sc(=Nc2ccc(C)c(C)c2)n(CCO)c1C ?
MITF primary: 17; GPR151 ag: 1; TEAD-YAP block: -2; FBW7 act: 0

Results for CCOc1ccccc1N(CC(=O)N1CCCC1)S(=O)(=O)c1ccc(C)cc1 ?
MITF primary: -1; GPR151 ag: 6.0*; TEAD-YAP block: -1; FBW7 act: 0; GPR151 conf act: 0; GPR119 counter: -5

What do the screens show for `COc1ccc(CCNC(=O)c2cccc(-n3c(=S)[nH]c4cc(Cl)ccc4c3=O)c2)cc1OC`?
MITF primary: 13; GPR151 ag: 5.8*; TEAD-YAP block: 5; FBW7 act: 0; GPR151 conf act: 0; GPR119 counter: 4

What do the screens show for `Cc1ccc(-c2noc(-c3ccco3)n2)cc1`?
MITF primary: 0; GPR151 ag: -5; TEAD-YAP block: -7; FBW7 act: 0

How did Nc1nc2ccc(Oc3ccccc3)cc2s1 do in these assays?
MITF primary: 3; GPR151 ag: 8.9*; TEAD-YAP block: 1; FBW7 act: 0; GPR151 conf act: 0; GPR119 counter: -3

What do the screens show for `CCc1cccc(NC(=O)C2CCCC2)c1`?
MITF primary: 7; GPR151 ag: 10*; TEAD-YAP block: -17; FBW7 act: 0; GPR151 conf act: 0; GPR119 counter: -11

Results for CCN(c1ccccc1C)S(=O)(=O)c1nnc(NC(=O)c2ccc(F)cc2)s1 ?
MITF primary: 6; GPR151 ag: 10*; TEAD-YAP block: 7; FBW7 act: 0; GPR151 conf act: 0; GPR119 counter: -6

Results for CCc1cccc(NC(=O)CCS(=O)(=O)c2ccc3c(c2)CC(C)N3C(=O)C2CC2)c1 (stereo not drawn) ?
MITF primary: 8; GPR151 ag: 6.2*; TEAD-YAP block: 12; FBW7 act: 0; GPR151 conf act: 1; GPR119 counter: -6

How did COC(=O)c1cccc(NC(=O)/C(=C\c2ccco2)NC(=O)c2ccco2)c1 do in these assays?
MITF primary: 13; GPR151 ag: 5.5*; TEAD-YAP block: 7; FBW7 act: 0; GPR151 conf act: 0; GPR119 counter: -6

Results for CC(=O)C1=C(O)C(=O)N(c2nc3ccccc3s2)C1c1ccccc1F (stereo not drawn) ?
MITF primary: 15; GPR151 ag: 1; TEAD-YAP block: -77; FBW7 act: 0

How did COc1ccccc1OCC(=O)N/N=C/c1ccc([N+](=O)[O-])cc1 do in these assays?
MITF primary: -24; GPR151 ag: 2; TEAD-YAP block: 0; FBW7 act: 0

How did Cc1ccc(NC(=O)CCc2nnc3ccc(N4CCC(C(N)=O)CC4)nn23)cc1 do in these assays?
MITF primary: 5; GPR151 ag: 0; TEAD-YAP block: -3; FBW7 act: 0

Results for Cc1ccccc1COc1ccccc1C=O ?
MITF primary: -8; GPR151 ag: 0; TEAD-YAP block: 1; FBW7 act: 0

How did O=C1CCCN1CCCNc1nc(NCc2cccnc2)nc2c1ncn2CCN1CCCC1=O do in these assays?
MITF primary: 15; GPR151 ag: 6.7*; TEAD-YAP block: -7; FBW7 act: 0; GPR151 conf act: -1; GPR119 counter: -15

Results for CCN1C(=O)/C(=C\C=C2/Sc3c(ccc4ccccc34)N2CC)SC1=Nc1ccc(Oc2ccccc2)cc1 ?
MITF primary: -11; GPR151 ag: -1; TEAD-YAP block: -1; FBW7 act: 0

How did Nc1ccc(-c2ccc(N)cc2C(F)(F)F)c(C(F)(F)F)c1 do in these assays?
MITF primary: 0; GPR151 ag: 5.6*; TEAD-YAP block: 3; FBW7 act: 0; GPR151 conf act: 0; GPR119 counter: -10

How did CC(=O)c1ccc(-c2cc(F)cc3c2OC(CNC(=O)CN(C)C)C3)s1 (stereo not drawn) do in these assays?
MITF primary: 2; GPR151 ag: 5.6*; TEAD-YAP block: 4; FBW7 act: 0; GPR151 conf act: -1; GPR119 counter: 2

How did CN(C)S(=O)(=O)N1CCN(c2cc(-n3cccn3)ncn2)CC1 do in these assays?
MITF primary: 3; GPR151 ag: -3; TEAD-YAP block: -31; FBW7 act: 0

What do the screens show for `CC(C)(C)NC(=O)C1CCN(S(=O)(=O)c2ccc(Br)s2)CC1`?
MITF primary: -14; GPR151 ag: 3; TEAD-YAP block: -1; FBW7 act: 0

How did CN(C)c1cccc(Nc2ccc(N3CCC(C(=O)NCc4nc5ccccc5[nH]4)CC3)nn2)c1 do in these assays?
MITF primary: 5; GPR151 ag: 1; TEAD-YAP block: 3; FBW7 act: 0

What do the screens show for `Cn1nccc1Nc1nccc(Nc2ccccc2)n1`?
MITF primary: -5; GPR151 ag: 7.5*; TEAD-YAP block: -5; FBW7 act: 0; GPR151 conf act: 1; GPR119 counter: 5

How did COc1ccc(-n2ncc3c(N4CCCC4)ncnc32)cc1 do in these assays?
MITF primary: 2; GPR151 ag: 2; TEAD-YAP block: 25; FBW7 act: 0

Results for Cn1c(SCc2ccccc2)nnc1C1CCCN1C(=O)c1ccc2c(c1)OCO2 (stereo not drawn) ?
MITF primary: -15; GPR151 ag: 5.9*; TEAD-YAP block: -2; FBW7 act: 0; GPR151 conf act: -1; GPR119 counter: -7

What do the screens show for `CC(=O)c1cccc(-c2nc(NC3CC3)c3ncn(C4CCCCC4)c3n2)c1`?
MITF primary: 15; GPR151 ag: 9.4*; TEAD-YAP block: -6; FBW7 act: 0; GPR151 conf act: -1; GPR119 counter: -7

How did Cc1c(C(=O)N2CCOCC2)sc2ncnc(N3CCN(c4ccccc4F)CC3)c12 do in these assays?
MITF primary: -7; GPR151 ag: 0; TEAD-YAP block: 3; FBW7 act: 0

Screens deposited in PubChem BioAssay by The Scripps Research Institute Molecular Screening Center.
